Source: the supplement of paper PMC13380429

Tested on: Vero E6 infected with SARS-CoV-2
Assay: inhibition of SARS-CoV-2 cytopathic effect; higher = more antiviral protection, active = above 15
Conditions: 48 h

Measured: inhibition of SARS-CoV-2 cytopathic effect

CCCCC(=O)O[C@]1(C(=O)CO)[C@@H](C)C[C@H]2[C@@H]3CCC4=CC(=O)C=C[C@]4(C)[C@@]3(F)[C@@H](O)C[C@@]21C
inactive: 1 nM -3% | 8.33 nM -2.7% | 100 nM -2.96% | 833.33 nM -2.78% | 10000 nM -4.48%

O=C(O)C(F)(F)C(F)(F)C(F)(F)C(F)(F)C(F)(F)C(F)(F)C(F)(F)F [ammonium-perfluorocaprylate]
inactive: 1 nM 2.29% | 8.33 nM -0.68% | 100 nM 0.56% | 833.33 nM -0.2% | 10000 nM -2.3%

COC(=O)Nc1nc2cc([S+]([O-])c3ccccc3)ccc2[nH]1 (stereo not given) [oxfendazole]
inactive: 1 nM 3.62% | 8.33 nM 1.23% | 100 nM 6.94% | 833.33 nM 0.7% | 10000 nM -1.5%

C#Cc1cccc(Nc2ncnc3cc(OCCOC)c(OCCOC)cc23)c1 [erlotinib]
inactive: 1 nM -0.8% | 8.33 nM -0.26% | 100 nM -1.96% | 833.33 nM -4.63% | 10000 nM -14.6%

CNC(=O)[C@H]1O[C@@H](n2cnc3c(NCc4cccc(I)c4)ncnc32)[C@H](O)[C@@H]1O
inactive: 1 nM 0.17% | 8.33 nM 0.13% | 100 nM -0.04% | 833.33 nM 0.25% | 10000 nM -2.76%
